We go through 26 molecules from PMC4336329 (PLoS ONE, 2015).

Out of some 310,000 compounds screened, about 14,000 (4.5%) showed an effect of 50% or more. The effect is printed as a negative number. The sample as a whole holds a higher share of strong results than the screen did.
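Note: peak tail current of the secondary pulse compared with the same well before compound.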

The test deals with human ether-à-go-go-related gene (hERG) potassium channel (human, UniProt Q12809). The experiment in a line: primary screen, population patch clamp on CHO cells stably expressing hERG; higher = less effect of the substance.
Chain of human ether-à-go-go-related gene (hERG) potassium channel (Q12809 whole entry, looked up): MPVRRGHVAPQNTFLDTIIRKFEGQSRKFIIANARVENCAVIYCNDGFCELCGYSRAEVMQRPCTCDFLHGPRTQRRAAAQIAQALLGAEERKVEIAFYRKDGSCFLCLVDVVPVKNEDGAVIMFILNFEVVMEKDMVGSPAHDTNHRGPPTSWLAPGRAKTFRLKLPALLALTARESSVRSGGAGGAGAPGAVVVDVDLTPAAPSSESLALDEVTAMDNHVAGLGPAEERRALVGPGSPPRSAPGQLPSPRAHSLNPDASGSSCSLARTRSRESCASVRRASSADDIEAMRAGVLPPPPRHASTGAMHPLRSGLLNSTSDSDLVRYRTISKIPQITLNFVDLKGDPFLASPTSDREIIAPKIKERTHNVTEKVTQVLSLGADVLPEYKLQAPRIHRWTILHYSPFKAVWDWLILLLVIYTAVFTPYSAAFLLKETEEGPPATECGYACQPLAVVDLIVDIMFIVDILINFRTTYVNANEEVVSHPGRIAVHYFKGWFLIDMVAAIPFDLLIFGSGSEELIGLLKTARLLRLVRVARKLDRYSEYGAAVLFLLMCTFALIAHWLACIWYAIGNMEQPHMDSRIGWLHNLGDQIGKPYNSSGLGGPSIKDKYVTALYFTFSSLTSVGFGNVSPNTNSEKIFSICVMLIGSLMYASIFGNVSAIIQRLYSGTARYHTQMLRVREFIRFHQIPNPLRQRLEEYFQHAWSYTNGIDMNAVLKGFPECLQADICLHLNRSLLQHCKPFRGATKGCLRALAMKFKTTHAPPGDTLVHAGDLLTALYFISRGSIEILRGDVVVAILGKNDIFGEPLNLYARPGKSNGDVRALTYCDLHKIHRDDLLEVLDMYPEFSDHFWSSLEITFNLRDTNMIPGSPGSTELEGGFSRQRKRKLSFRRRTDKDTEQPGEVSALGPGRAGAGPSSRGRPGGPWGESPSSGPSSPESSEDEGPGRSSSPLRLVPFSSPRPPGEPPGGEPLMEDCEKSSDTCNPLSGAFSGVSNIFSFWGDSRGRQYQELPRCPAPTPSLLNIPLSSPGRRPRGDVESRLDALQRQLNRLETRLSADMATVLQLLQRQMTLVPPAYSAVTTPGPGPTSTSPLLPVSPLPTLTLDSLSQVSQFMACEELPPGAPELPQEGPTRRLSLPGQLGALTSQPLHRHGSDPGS
In the case of `Cc1sc2ncnc(N3CCCCC3C)c2c1C` (centres unmarked), the “hERG current change (%, negative = inhibition) at 10uM” value was -13.6%.
Next, `O=C(CN1C(=O)C2C3C=CC(C4CC34)C2C1=O)Oc1ccccc1` (centres unmarked): 0.512%; `Cc1nnc(NC(=O)c2ccc(S(=O)(=O)N3CC(C)CC(C)C3)cc2)o1` (centres unmarked): 5.33%.
Next, `CCCC(c1nnnn1Cc1ccc(F)cc1)N1CCN(C)CC1` (centres unmarked): -2.88%; `O=C(NCC1CC1)c1onc(CSc2ccc(F)cc2)c1C(=O)NCC1CC1`: -51.6%.
Next, `Cc1ccc(C(=O)N/C(=C\c2cccs2)C(=O)NCC2CCCO2)cc1C` (centres unmarked): 6.35%.
For `Cc1c(C)c2ccc(OCC(=O)N3CCN(C(=O)C4COc5ccccc5O4)CC3)cc2oc1=O` (centres unmarked), the “hERG current change (%, negative = inhibition) at 10uM” value is on record as -60.9%.
Next, `CCOC(=O)C1CCN(c2c(NCCCN3CCN(Cc4ccccc4)CC3)c(=O)c2=O)CC1`: 3.6%; `Cc1nc(NC(=O)CN2CCCCC2)sc1C(=O)N(C)C`: 1.37%; `O=C(c1ccc(Cl)cc1)N1N=C(c2ccccn2)CC1(O)C(F)(F)F` (centres unmarked): -13.6%.
For `Cc1nc([N+](=O)[O-])c(SCC(O)CCl)n1Cc1ccc(Cl)cc1` (centres unmarked), the “hERG current change (%, negative = inhibition) at 10uM” value is listed as -59.9%.
Next, `C=CCN1CC[C@]23c4c5ccc(O)c4O[C@H]2/C(=N/NC(=O)c2ccccc2)CC[C@@]3(O)[C@H]1C5`: -69.1%.
Next, `CC(=O)c1cccc(NC(=O)COc2ccc(S(=O)(=O)N3CCOCC3)cc2)c1`: -10.1%; `O=[N+]([O-])c1ccc(Cl)c(/C=N/N2CCN(Cc3ccc(Cl)cc3)CC2)c1`: 4.9%; `CCN=C(Nc1ccc(Cl)cc1)c1cccnc1`: -2.16%.
Regarding `Cc1ccc(-c2nnc(NC3CCCCC3)c3ccccc23)cc1S(=O)(=O)N1CCN(C)CC1`, the “hERG current change (%, negative = inhibition) at 10uM” value was -54.6%.
For `Cn1cnnc1SCC(=O)Nc1cc(S(=O)(=O)N2CCCCCC2)ccc1Cl`, the “hERG current change (%, negative = inhibition) at 10uM” value is -17.8%.
Next, `COc1ccccc1CNCC(=O)Nc1ccc(N2CCOCC2)cc1.O=C(O)C(=O)O`: 1.57%; `C=CCOc1ccccc1CNc1ccccc1C`: -15.7%; `CCc1nc(-c2ccccc2)cc(=O)[nH]1`: -6.29%.
For the molecule `O=C(/C=C/c1cccs1)N1CCCC1`, the “hERG current change (%, negative = inhibition) at 10uM” value is listed as 33.1%.
Next, `Cc1cc(F)ccc1S(=O)(=O)NCC(c1ccc2c(c1)OCO2)N1CCOCC1` (centres unmarked): -16.8%; `O=c1c2ccccc2[nH]c(=S)n1CCCN1CCC(Cc2ccccc2)CC1`: -73.6%; `N#Cc1ccc(Cn2cc(C(=O)c3ccco3)c3ccccc32)cc1`: -76.7%.
Next, `CC(C)=CCN1CCN(Cc2cccn2-c2ccccn2)CC1CCO` (centres unmarked): -55.4%; `Cc1ccc(N2CCN(/N=C/C(Cl)=C/c3ccccc3)CC2)cc1`: -5.13%.
